Bioassay records from PubChem.
CSC inhib – cancer stem cell viability inhibitors, primary screen, luminescence; 300,000 compounds, 1.1% hits; cancer stem cell-like cells viability; AID 2717, 2010; inhibition, % at 7.5 µM; in the data active means inhibition above about 75%; tested in HMLE shEcad cells
Beta apoptosis – inhibitors of cytokine-induced beta cell apoptosis, primary screen, luminescence; INS-1E cytokine-induced death, ATP luminescence, 48 h; percent of positive-control rescue, neutral wells zero; protection from apoptosis, % (no concentration beside the values); 300,000 compounds, 0.8% hits; AID 435005, 2010;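 active means Every replicate reaches about 75%, or at least half do and their mean reaches it too, limit read from the data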;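 further: higher means more ATP so stronger rescue from cytokine killing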
Shn3 inh set2 – reduction of Shn3 3'UTR firefly luciferase signal, primary screen, Schnurri-3 inhibitor project, cell-based, Clone20 osteoblasts, set 2; Clone20 osteoblast Shn3 3'UTR firefly luciferase, 24 h; inhibition, % at 12.5 µM; 360,000 compounds, 0.52% hits;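 active means mean inhibition of at least 75% with every replicate also reaching 75%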
Gli-Sufu block – Gli-Sufu pathway antagonists, primary screen, luciferase luminescence, Sufu-KO-LIGHT cells, uHTS; Sufu-KO-LIGHT fibroblasts, Gli luciferase reporter luminescence; 340,000 compounds, 0.74% hits; inhibition, % at 5 µM;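 active means inhibition above about 55%, limit read from the data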
Mdm2-MdmX inh – inhibitors of human Mdm2-MdmX association, primary screen, cell-based, luminescence, split luciferase, SaOS-2, uHTS; Protein Mdm4 (Homo sapiens) + E3 ubiquitin-protein ligase Mdm2 (Homo sapiens), …; SaOS-2 split-luciferase Mdm2/MdmX complementation; inhibition, % at 8 µM; 330,000 compounds, 3% hits; AID 485346, 2010;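 active means inhibition of at least 50% at 8 µM in the primary screen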
PAX8 inh HTS – inhibitors of PAX8-driven TPO luciferase reporter, primary screen, RMG-I cells, single concentration | SteadyGlo, 24 h | inhibition, % at 12.6 µM | 360,000 compounds, 1.2% hits;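 active means mean replicate inhibition at least 60% with every replicate also reaching 60%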;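 further: luciferase light reporting Pax8 driven TPO promoter activity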
A number is an active result; – = inactive; · = no result given. A selection: hits, their analogues and other compounds. The true share with any hit is near 4%.

SMILES | CSC inhib | Beta apoptosis | Shn3 inh set2 | Gli-Sufu block | Mdm2-MdmX inh | PAX8 inh HTS
O=C(c1ccccc1)c1ccccc1N1C(=O)C=CC1=O | – | – | 93 | – | – | –
Cc1ccc(S(=O)(=O)Nc2ccc3c(c2)C(=O)N(C)[C@H]2CC[C@@H](CC(=O)O)O[C@@H]2CO3)cc1 | · | · | · | · | · | –
C[C@H]1CN([C@@H](C)CO)S(=O)(=O)c2ccc(C#Cc3cccc(F)c3)cc2O[C@@H]1CN(C)C(=O)NC1CCCCC1 | · | · | · | · | · | –
C[C@H](CO)N1C[C@H](C)[C@@H](CN(C)Cc2ccc(C(F)(F)F)cc2)OCCCC[C@H](C)Oc2ccc(NC(=O)c3ccccc3)cc2C1=O | · | · | · | · | · | 67
Cc1ccccc1-c1ccc2c(c1)O[C@H](CN(C)C(=O)Nc1ccc(C(F)(F)F)cc1)[C@H](C)CN([C@H](C)CO)S2(=O)=O | · | · | · | · | · | 83
CN1CCC(N(C)S(=O)(=O)c2ccc(NC(=O)COc3cccc(Cl)c3)cc2)CC1 | – | – | – | – | – | –
C[C@@H]1CN([C@@H](C)CO)S(=O)(=O)c2ccc(C#C[C@@H](C)O)cc2O[C@@H]1CN(C)Cc1ccc(-c2ccccc2)cc1 | · | · | · | · | · | 77
COc1ccccc1NC(=O)N1C[C@@H](O)COC[C@@H]2O[C@@H](CC(=O)NCc3ccccc3)CC[C@H]21 | · | · | · | · | · | –
Cc1ccc(S(=O)(=O)Nc2ccc3c(c2)CC(=O)N([C@H](C)CO)C[C@@H](C)[C@@H](CN(C)C(=O)Nc2c(C)noc2C)O3)cc1 | · | · | · | · | · | –
Cc1cc(O)c(-c2cc(C(=O)Nc3ccc(S(=O)(=O)N4CCOCC4)cc3)[nH]n2)cc1C | – | – | – | – | – | 72.7
CCCN(C)C[C@H]1OCCCC[C@@H](C)Oc2ccc(NS(=O)(=O)c3ccccc3)cc2C(=O)N([C@H](C)CO)C[C@H]1C | · | · | · | · | · | –
CO[C@@H]1CN(C)C(=O)c2ccc(NC(=O)C3CC3)cc2OC[C@H](C)N(Cc2cccnc2)C[C@@H]1C | · | · | · | · | · | –
CC(C)(C)c1cc[n+](C2=C([O-])c3ccccc3C(=O)/C2=N\S(=O)(=O)c2cccs2)cc1 | – | 107 | – | – | – | –
Cc1cccc(Oc2nc(-c3ccncc3)nc3ccccc23)c1 | – | · | – | – | – | –
O=C(N[C@H]1C=C[C@H](CC(=O)N2CCN(c3ccccc3)CC2)O[C@H]1CO)c1ccccc1 | · | · | · | · | · | –
Cc1ccccc1CNc1ccc(C(CC(N)=O)NC(=O)c2ccccc2)cc1[N+](=O)[O-] (stereo not drawn) | 77.7 | – | – | – | – | –
OC[C@@H]1CC[C@@H]2O[C@H](CCc3ccc(C#CCc4ccccc4)cc3)[C@@H](n3cc(-c4ccccc4)nn3)C[C@@H]2O1 | · | · | · | · | · | 72
COc1ccc(NC(=O)O[C@@H](c2ccc(OC)c(O)c2)[C@H](CCO)OC)cc1 | · | · | · | · | · | –
Cc1c(NC(=O)Cn2[nH]c(=O)c3ccccc3c2=O)c(=O)n(-c2ccccc2)n1C | – | – | – | – | – | ·
CC1(C)OC2C(CO)OC(n3cnc4c(=S)nc(N)[nH]c43)C2O1 (stereo not drawn) | · | · | – | · | · | ·
Nc1ccc(N2CCN(c3ccc(F)cc3)CC2)cc1 | – | – | – | – | – | –
CCCN(C)C[C@@H]1Oc2cc(C#CCC3CCCC3)ccc2S(=O)(=O)N([C@H](C)CO)C[C@H]1C | · | · | · | · | · | 70.9
COc1cccc(C(=O)NC(=S)Nc2ccccc2N2CCOCC2)c1 | 116 | – | – | – | – | ·
C[C@H]1CN([C@@H](C)CO)S(=O)(=O)c2ccc(/C=C/c3ccccc3)cc2O[C@@H]1CN(C)Cc1cccnc1 | · | · | · | · | · | 85.9
C[C@@H]1CN([C@H](C)CO)C(=O)Cc2cc(NC(=O)c3ccncc3)ccc2O[C@H]1CN(C)Cc1ccncc1 | · | · | · | · | · | –
SMILES | CSC inhib | Beta apoptosis | Shn3 inh set2 | Gli-Sufu block | Mdm2-MdmX inh | PAX8 inh HTS
COc1ccc(OC(C)C(=O)Nc2ccc([N+](=O)[O-])cc2)cc1 (stereo not drawn) | – | – | – | – | – | –
CCC(=O)N1[C@H](CO)[C@@H]2c3ccccc3N(C(=O)c3cnccn3)C[C@@H]21 | · | · | · | · | · | –
O=C1N[C@@H](Cc2ccccc2)COC(=O)[C@@H](Cc2ccc(F)cc2)CC/C=C/C[C@@H]1CC(=O)N(CCO)Cc1ccccc1 | · | – | – | – | – | 68
CC(=O)Nc1ccc(Oc2nc(-c3ccccn3)nc3ccccc23)cc1 | – | – | – | – | – | –
Cc1nn(-c2ccccc2)c(Cl)c1/C=N/Nc1ccc(S(=O)(=O)Nc2ccccc2C(=O)O)cc1[N+](=O)[O-] | 96 | – | – | – | – | ·
C[C@@H]1CN([C@H](C)CO)C(=O)c2cccc(NC(=O)Nc3cccc4ccccc34)c2O[C@H]1CN(C)C(=O)Nc1ccc(C(F)(F)F)cc1 | · | · | · | · | · | 81
Cc1ccc2oc(C(=O)NCc3ccc4c(c3)OCO4)c(C)c2c1 | – | – | – | – | – | ·
O=C(CCN1CCCCC1)N[C@H]1CC[C@H](CCNC(=O)c2cc(Cl)cc(Cl)c2)O[C@H]1CO | · | · | · | · | · | –
C[C@H](O)C#Cc1ccc2c(c1)O[C@H](CN(C)Cc1ccc(-c3ccccc3)cc1)[C@@H](C)CN([C@@H](C)CO)S2(=O)=O | · | · | · | · | · | 109
CCOC(=O)c1c(NC(=O)/C=C/c2ccc3c(c2)OCO3)sc(C)c1CC | 122.5 | – | – | – | – | ·
O=C(C[C@H]1CC[C@@H]2[C@H](COC[C@@H](O)CN2C(=O)c2ccncc2)O1)NCc1cccc(F)c1 | · | · | · | · | · | –
C[C@@H]1CCCCO[C@H](CN(C)CC2CCCCC2)[C@H](C)CN([C@@H](C)CO)C(=O)c2cc(NS(=O)(=O)c3cccs3)ccc2O1 | · | · | · | · | · | –
Cc1cccc(Oc2nc(-c3ccccn3)nc3ccccc23)c1 | – | 81 | – | – | – | –
COc1ccccc1C#Cc1ccc2c(c1)O[C@@H](CN(C)Cc1cccnc1)[C@H](C)CN([C@H](C)CO)S2(=O)=O | · | · | · | · | · | 83.7
COc1ccccc1OCC(=O)NNC(=O)C1CCN(c2ncnc3sc(C)c(C)c23)CC1 | · | – | – | – | – | –
Cc1ccccc1C1c2[nH]c3ccccc3c2C[C@H]2C(=O)N(C3CCN(Cc4ccccc4)CC3)CC(=O)N12 (stereo partly drawn) | – | – | – | · | – | –
CC1=C(CC(=O)c2ccccc2)C(=O)c2ccccc2C1=O | – | 98.0 | – | – | – | –
O=C(C[C@@H]1C[C@@H]2c3cc(NC(=O)C4CCOCC4)ccc3O[C@@H]2[C@H](CO)O1)NCc1ccc(Oc2ccccc2)cc1 | · | · | · | · | · | –
CC1CCCCN1S(=O)(=O)c1cccc2cccnc12 (stereo not drawn) | – | · | – | – | – | –
